Laboratory results: PubChem BioAssay AID1942 (Johns Hopkins Ion Channel Center, 2009)
Screen size: about 2,400 compounds; about 580 (24%) were called active.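 Rule for the calls: active = activity change at or above the mean plus 3 SD of buffer wells without dofetilide, per plate; inactive = the rest.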 Not all results are given here.

The molecules below were run against Potassium voltage-gated channel subfamily KQT member 2 (Rattus norvegicus) (UniProt O88943) (assay: KCNQ2 potentiation in CHO cells – cell-based, FluxOR thallium flux, counter-screen for hERG block protector project, confirmation (AID 1942;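 note: normalized value minus buffer-control mean plus three SD of buffer wells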)). Conditions: FluxOR thallium flux fluorescence, at 10 µM, hits give high values.
Potassium voltage-gated channel subfamily KQT member 2 (Rattus norvegicus), sequence (O88943 whole entry, looked up): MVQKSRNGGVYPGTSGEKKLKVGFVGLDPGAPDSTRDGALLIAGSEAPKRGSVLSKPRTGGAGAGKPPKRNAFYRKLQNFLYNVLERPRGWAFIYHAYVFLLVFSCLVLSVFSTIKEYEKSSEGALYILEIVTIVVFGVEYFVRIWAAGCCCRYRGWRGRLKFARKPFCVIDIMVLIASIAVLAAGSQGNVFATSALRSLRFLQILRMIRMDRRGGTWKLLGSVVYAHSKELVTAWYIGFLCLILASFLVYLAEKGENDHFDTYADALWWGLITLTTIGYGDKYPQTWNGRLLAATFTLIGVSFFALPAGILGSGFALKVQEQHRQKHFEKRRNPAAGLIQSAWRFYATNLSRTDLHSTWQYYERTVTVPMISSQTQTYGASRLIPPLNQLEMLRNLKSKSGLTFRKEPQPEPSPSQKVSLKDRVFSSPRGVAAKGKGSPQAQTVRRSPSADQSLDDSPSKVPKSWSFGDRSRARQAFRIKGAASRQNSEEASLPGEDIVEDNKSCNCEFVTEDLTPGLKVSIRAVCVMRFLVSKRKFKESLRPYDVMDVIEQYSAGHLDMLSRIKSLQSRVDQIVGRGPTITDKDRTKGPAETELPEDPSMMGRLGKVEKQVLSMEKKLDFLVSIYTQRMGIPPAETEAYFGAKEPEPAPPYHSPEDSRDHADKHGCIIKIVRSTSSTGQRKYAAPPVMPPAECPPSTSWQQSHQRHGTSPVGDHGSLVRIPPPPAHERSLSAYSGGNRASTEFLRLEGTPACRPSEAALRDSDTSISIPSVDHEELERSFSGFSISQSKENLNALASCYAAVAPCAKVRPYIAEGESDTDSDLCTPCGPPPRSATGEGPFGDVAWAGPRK

Row | Structure (SMILES) | activity change, less the hit threshold
1 | Cc1cc2nccc(-c3ccc(Cl)cc3Cl)n2n1 | -9.7% (inactive)
2 | Cc1ccc(CNC(=O)C2=CCN(S(=O)(=O)c3ccc(C)cc3)CC2)cc1 | -15.1% (inactive)
3 | COC(=O)c1c(NS(=O)(=O)c2ccc3ccccc3c2)sc2c1CCCC2 | -15.5% (inactive)
4 | COc1ccc(C(=O)CC(=O)C(=O)Nc2ccccc2OC)cc1 | -10.2% (inactive)
5 | Cc1ccc(-n2c(=O)c3cc4c(=O)n(-c5ccc(C)c(C)c5)c(=O)c4c(C(=O)c4ccc(C(=O)O)cc4)c3c2=O)cc1C | -9.5% (inactive)
6 | C=CCN(CC=C)C(=S)NC(=O)c1ccc([N+](=O)[O-])cc1 | 48.5% (active)
7 | COc1ccc(C(=O)CC(=O)C(=O)Nc2ccccc2Cl)cc1 | 44.4% (active)
8 | COc1ccc(NC(=O)c2cc(S(=O)(=O)N3CCOCC3)ccc2N2CCOCC2)cc1 | -16.6% (inactive)
9 | COc1ccc(C)cc1-n1nnnc1SCc1nc2ccccc2c(=O)[nH]1 | -22% (inactive)
10 | CCOc1ccc2nc(/N=C/c3c(C)[nH]n(-c4ccccc4)c3=O)sc2c1 | 109% (active)
11 | Cc1ccc(Nc2nc(-c3ccncc3)cs2)cc1 | -17.9% (inactive)
12 | O=C(NN1C(=O)C2C(c3ccccc3)C=CC(c3ccccc3)C2C1=O)c1cccc(Br)c1 (stereo not drawn) | -3.8% (inactive)
13 | CCCNC(=O)N(C)c1nncnc1C(=O)NC | -17.3% (inactive)
14 | Cc1ccc(NC(=O)CSc2nnc(-c3cccnc3)n2-c2ccc(C)cc2)cc1 | -17.2% (inactive)
15 | c1ccc(CCCNc2ncnc3nc[nH]c23)cc1 | 30.4% (active)
16 | COc1ccc(CN(Cc2cccnc2)C(=S)NCCc2ccccc2)cc1OC | -13.1% (inactive)
17 | CSc1nc2sc3c(c2c(=S)[nH]1)CC(C)(C)OC3 | 73.2% (active)
18 | Oc1c(N=NC(=S)Nc2ccccc2F)c2ccccc2n1Cc1ccccc1 | -9.8% (inactive)
19 | COc1ccc(C(=O)Nc2ccccc2C(=O)O)cc1Cl | -8.6% (inactive)
20 | CC1CCCC(C(=O)OCc2ccccc2)N1 (stereo not drawn) | -16.7% (inactive)
21 | Cc1ccc(NC(=O)c2ccc(CNS(=O)(=O)c3cccc(C(F)(F)F)c3)cc2)cc1 | -15.6% (inactive)

Row | Structure (SMILES) | activity change, less the hit threshold
22 | O=C(NC(=S)N1CCc2ccccc21)c1ccco1 | 0.6% (active)
23 | CCCn1c(SC(C)C(=O)N2CCOCC2)nc2ccc(Br)cc2c1=O (stereo not drawn) | -15.9% (inactive)
24 | COCCCNC(=O)CC(NS(=O)(=O)c1ccc(F)cc1)c1ccc(OC)cc1 (stereo not drawn) | -22.5% (inactive)
25 | COC(=O)c1sccc1NC(=S)NCc1ccc(Cl)cc1 | 3.3% (active)
26 | O=C1C(c2ccccc2)C(c2ccccc2)NC(c2ccccc2)C1c1ccccc1 (stereo not drawn) | -17.9% (inactive)
27 | Cn1cc([N+](=O)[O-])c(C(=O)NCc2cc3cc(Cl)ccc3[nH]2)n1 | -13.6% (inactive)
28 | N#Cc1ccccc1OCCN1C(=O)c2ccccc2C1=O | -7.5% (inactive)
29 | Cn1cnnc1SCC(=O)NCc1ccccc1 | -24.1% (inactive)
30 | CCC1(c2ccc(Cl)cc2)NC(=S)N(c2ccc(C)c(C)c2)N1 (stereo not drawn) | 101% (active)
31 | O=C(CCN1C(=O)/C(=C\C=C\c2ccccc2)SC1=S)Nc1cccc(C(=O)O)c1 | -20.7% (inactive)
32 | CC(/C=C1\SC(=S)N(NS(=O)(=O)c2ccc(C)cc2)C1=O)=C\c1ccccc1 | 8.8% (active)
33 | O=C(Nn1cnnc1)c1ccncc1 | -10.9% (inactive)
34 | COC(=O)c1sccc1NC(=O)CSc1ccccc1NS(=O)(=O)c1cc(Cl)ccc1Cl | -17% (inactive)
35 | Cc1cc(N2CCN(C)CC2)nc(N2CCOCC2)n1 | -10% (inactive)
36 | O=[N+]([O-])c1ccc(Cl)c(/C=N/Nc2nc(N3CCOCC3)nc(N3CCOCC3)n2)c1 | -7.2% (inactive)
37 | CCc1ccc(NC(=O)C(=O)NNC(=O)c2cccs2)cc1 | 67.5% (active)
38 | N=C1S/C(=C\c2ccco2)C(=O)N1c1nccs1 | -12% (inactive)
39 | O=C(COc1ccccc1)Nc1ccc(F)cc1 | -28.9% (inactive)
40 | O=S(=O)(NC(=S)NC1CCCCC1)c1ccc(Br)cc1 | 5.4% (active)
41 | Cc1cccc(C(=O)NC(=S)N(C)C2CCCCC2)c1 | 18.5% (active)
42 | CC(O)C(NS(=O)(=O)c1ccc(Cl)cc1)C(=O)OCc1cc([N+](=O)[O-])cc2c1OCOC2 (stereo not drawn) | -18.1% (inactive)

Row | Structure (SMILES) | activity change, less the hit threshold
43 | CC(C)Nc1nc(SCC(N)=O)nc(N2CCOCC2)n1 | -13.5% (inactive)
44 | O=C(OCc1ccccc1)/C(=C/c1cccc([N+](=O)[O-])c1)NC(=O)c1ccco1 | -19.1% (inactive)
45 | Cc1cc(F)ccc1NC(=O)C1CCN(C(=O)Nc2ccccc2)CC1 | -20.3% (inactive)
46 | S=c1[nH]nc(-c2cccs2)n1/N=C/c1c(Cl)cccc1Cl | 13.1% (active)
47 | O=C(COc1ccc(Cl)cc1)N1CCN(Cc2ccc3c(c2)OCO3)CC1 | -4.9% (inactive)
48 | CCCn1c(CC)nc([N+](=O)[O-])c1S(=O)(=O)c1ccccc1 | -4.3% (inactive)
49 | CCc1nnc(NC(=O)c2cccc(C(=O)Nc3nnc(CC)s3)n2)s1 | -22.2% (inactive)
50 | O=C(N/N=C/c1ccc(-c2ccccc2)o1)c1ccccc1O | -5.7% (inactive)
51 | Cc1ccc2c(CN3CCOCC3)cc(=O)oc2c1 | -5.1% (inactive)
52 | COc1ccc(S(=O)(=O)c2snnc2C)cc1 | -14.8% (inactive)
53 | Cc1nc2c(C(=O)NCc3cccs3)cnn2c(C)c1Cc1ccccc1 | -25.2% (inactive)
54 | Cc1ccc(C(=O)CC(=O)c2cc(Cl)ccc2O)cc1 | -19.3% (inactive)
55 | COC(=O)c1ccc(NC(=O)COC(=O)C2CC(=O)N(Cc3ccccc3)C2)cc1 (stereo not drawn) | -26.7% (inactive)
56 | COc1ccc(-n2c(O)c(/C=C3\C=Nc4ccccc43)c(=O)[nH]c2=O)cc1 | -40% (inactive)
57 | COc1cccc(C(=O)CC(=O)C(=O)Nc2ccc(C)cc2Cl)c1 | 10.8% (active)
58 | CC(OC(=O)c1cc2c(s1)CCCCC2)C(=O)NC(N)=O (stereo not drawn) | -23.7% (inactive)
59 | S=c1[nH]nc(-c2n[nH]c3c2CCC3)n1/N=C/C=C/c1ccccc1 | -26.2% (inactive)
60 | CCOc1cc(/C=C2/C(=O)ON=C2C)ccc1O | -11.8% (inactive)
61 | CC(Sc1n[nH]c(=O)[nH]c1=O)C(=O)OCc1ccccc1 (stereo not drawn) | -11.2% (inactive)
62 | CCOC(=O)N1CCN(C(=O)COC(=O)c2cc(Cl)c(O)c(Cl)c2)CC1 | -13.4% (inactive)
63 | O=C(Nc1nc(=O)c2ccccc2s1)c1ccc(Cl)cc1 | -5.6% (inactive)
